Dicer inh: blocks human Dicer maturation of pre-miR-21; Q9UPY3; cat-ELCCA pre-miR-21 Dicer processing, chemiluminescence; active compounds read high; z-score at 25 µM; 47,000 tested, 6% active; AID 1347074; in the data active = z-score above about 3, passing the limit was not always enough;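 note: higher signal means more uncleaved substrate so more Dicer inhibition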
Each line names hits and unclear results; the compound was inactive in the other large screens. The sample as a whole holds a higher share of hits than the screen did.

Clc1ccc(Sc2nc(-c3ccccc3)ns2)cc1	none
c1ccc2c(CN3CCN(Cc4ccncc4)CC3)c[nH]c2c1	none
COc1ccc(-n2sc3c(c2=S)-c2ccccc2NC3(C)C)cc1OC	none
Cc1ccn2c(-c3csc(Nc4ccc(N(C)C)cc4)n3)c(C)nc2c1	Dicer inh 5.49
CCN(CC)c1ccc(C(Nc2ccccn2)c2ccc3cccnc3c2O)cc1 (configuration not stated)	none
CCCc1cc(=O)[nH]c(SCc2ccc(Cl)cc2)n1	none
CC(=O)Nc1cc(Cl)c(F)cc1NC(=O)c1c(-c2c(Cl)cccc2Cl)noc1C	none
COC(CN(C)c1ncnc2sccc12)OC	none
CCOc1ccc2nc(C)cc(Nc3ccc(N(C)C)cc3)c2c1	Dicer inh 4.5
O=C(COc1ncnc2cc(Cl)ccc12)c1ccc2c(c1)OCCCO2	none
CCSCCOC(=O)C1=C(C)NC2=C(C(=O)CCC2)C1c1ccc(-c2ccccc2)cc1 (configuration not stated)	none
COc1ccc(-c2nc3c4c5c(sc4ncn3n2)CCCC5)cc1OC	none
Cc1ccc(S(=O)(=O)n2c(=O)oc3cc(Cl)ccc32)cc1	Dicer inh 16
Nc1nc(-c2cccnc2)nn1C(=O)Cc1ccccc1	Dicer inh 8.25
CCOc1ccccc1NC(=O)Oc1ccc(F)cc1Cl	none
Cc1ccc(Cl)c(NC2=CC(=O)CC(C)(C)C2)c1	none
O=[N+]([O-])C1=Cc2c(ccc3ccccc23)OC1c1c(Cl)cccc1Cl (configuration not stated)	none
O=C(c1ccc(Br)cc1)C(C(=O)N1CCN(c2ccccc2)CC1)n1ccccc1=O (configuration not stated)	none
N#CCC(=O)NNC(=S)Nc1cc(C(F)(F)F)cc(C(F)(F)F)c1	none
N#Cc1cccnc1N1CCCN(C(=O)Nc2cccs2)CC1	none
O=C(O)CSc1ccccc1C(=O)O	none
Oc1c(Cl)cc(Cl)c2cccnc12	Dicer inh 3.06
COc1ccccc1CNc1nc2ccccc2n1C	Dicer inh 3.8
COc1ccc(S(=O)(=O)Nc2ccc3oc4c(c3c2)CCCC4)cc1	none
Cc1cc(=O)n2ncnc2n1CC(=O)NNC(=S)Nc1ccc(Cl)cc1Cl	none
CCOC(=O)N1CCc2c(sc3[nH]c(=O)n(-c4ccc(Cl)cc4)c(=O)c23)C1	none
ON(Cc1ccc(Cl)cc1)Cc1ccc(Cl)cc1	Dicer inh 3
COc1nc(Nc2ccccc2)nc(OC)n1	none
CCc1ccnc(NS(=O)(=O)c2ccc3c(c2)OCCCO3)c1	none
C#CCSc1nnc2[nH]c(=O)cc(N)n12	none
CNC(=O)NC(=O)Cn1nc2n(c1=O)-c1ccccc1SC2	none
Cc1ccc(S(=O)(=O)NCCC2=CCCCC2)cc1	none
CC(C)(C)c1cc(C(=O)O)nn1-c1ccccc1	none
Fc1ccc(N=C/C=C/C=C/Nc2ccc(F)cc2)cc1	Dicer inh 3.1
COc1ccc(-c2cnc3ncnn3c2N)cc1OC	none
CCOC(=O)c1cc2n(n1)C(C(F)(F)F)CC(c1ccccc1)N2 (configuration not stated)	none
CC1=C(C(=O)OCC(C)C)C(c2ccccc2F)C2=C(CC(c3cccs3)CC2=O)N1 (configuration not stated)	none
Cc1nnc(-c2ccc(C(F)(F)F)cn2)nc1C	none
Clc1cccc(SCc2cccc3ccccc23)c1Cl	none
Cc1ccc(N=Cc2c(C)[nH]n(-c3ccccc3)c2=S)c(C)c1	none
CC(C)(C)c1ccc(Oc2coc3cc(O)ccc3c2=O)cc1	none
O=S(=O)([O-])CCC[n+]1c(/C=C/c2ccccc2)sc2ccccc21	none
c1ccc2oc(-c3csc(-c4ccc(-c5ccno5)s4)n3)cc2c1	none
CCOC(=O)CSc1nc(-c2ccc(F)cc2)cc(C(F)(F)F)c1C#N	Dicer inh 3.19
COC(=O)c1csc2c(C(F)(F)F)cc(N3CCN(C(=O)c4cccs4)CC3)nc12	none
CCOC(=O)C1CCN(c2cc(C(F)(F)F)nc3ccc(Br)cc23)CC1	none
CN(n1cnc2ccsc2c1=O)S(=O)(=O)c1ccc(Cl)cc1	none
O=S(=O)(Nc1ncccn1)c1ccc(C(F)(F)F)cc1Cl	Dicer inh 3
COc1ccc(OC)c(SCC(=O)O)c1	none
COCCCNC(=S)Nc1c(Cl)cccc1Cl	none
O=C(CC1(O)C(=O)N(CCc2ccccc2)c2ccc(Br)cc21)c1ccncc1 (configuration not stated)	Dicer inh 3.6
O=C(COc1ccccc1)N(Cc1cccs1)C1CCS(=O)(=O)C1 (configuration not stated)	Dicer inh 3.1
CCCCN1C(=O)N(c2nnc(C(C)(C)C)s2)C(=O)C1c1ccc(Cl)c(C)c1 (configuration not stated)	none
Cc1cc2nc(NC3=NCN(CCCN4CCOCC4)CN3)nc(C)c2cc1C	none
Cc1c(NC(=O)O/N=C(/N)c2ccccc2)sc2nc(-c3ccc(Cl)cc3)nn12	none
O=S(=O)(c1ccccc1)n1nc(-c2ccccc2)nc1NCc1ccccc1	none
C/C(=N\NC(N)=O)C1(CC(C)C)CCCCC1	none
